# Data as given in PubChem BioAssay AID1016 (Sanford-Burnham Center for Chemical Genomics, 2008).
# Screen size: about 200,000 compounds; about 330 (0.17%) were called active.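 How the source made its calls: active means activation factor of 2 or more at 20 µM, a signal rise over negative controls twice the positive control's; inactive means the rest.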 This excerpt belongs to a sample that is enriched for actives.
# Tested on: alkaline phosphatase, intestinal [Bos taurus]
# Test: bovine intestinal alkaline phosphatase activators, primary screen, biochemical, bovine IAP, CDP-star luminescence (AID 1016)
# Conditions: purified bovine IAP, 30 min, at 20 µM, hits give high values, fold of DMSO-control signal, blank-subtracted
row,SMILES,activation factor
1,N=c1c2c(-c3ccccc3)c(-c3ccccc3)n(Cc3ccccc3)c2ncn1CCCO,1.4 (inactive)
2,O=C(Nc1cc(S(=O)(=O)N2CCOCC2)ccc1Cl)c1cc(=O)c2ccccc2o1,1.3 (inactive)
3,CC(=O)Nc1ccc(NC(=O)CSCc2cnn(-c3ccccc3)c2-n2cccc2)cc1,0.6 (inactive)
4,C=CCC(CC=C)(C(N)=O)c1ccccc1,1 (inactive)
5,C=CCc1cccc2cc(C(=O)NC3CCCC3)c(=O)oc12,0.9 (inactive)
6,O=S(=O)(NCC1CCCO1)c1cnc(Cl)c(Cl)c1 (stereo unspecified),1 (inactive)
7,CC1CCC(C(C)C)C(=O)/C1=C\c1ccc(NC(=O)CCC(=O)O)cc1 (stereo unspecified),0.9 (inactive)
8,CC(=O)c1cccc(NC(=O)[C@@H](NC(N)=O)C(C)C)c1,0.9 (inactive)
9,Cc1ccc(S(=O)(=O)C2C(=O)NC3(C)CC2c2ccccc2O3)cc1 (stereo unspecified),0.9 (inactive)
10,Cc1ccc(N=C2NC(=O)c3cccc([N+](=O)[O-])c32)cc1,1 (inactive)
11,Cc1cc2oc(=O)cc(CN3CCN(S(=O)(=O)c4cccs4)CC3)c2cc1C(C)C,0.9 (inactive)
12,CCCn1c(C(O)c2ccc(OCC)cc2)nc2ccccc21 (stereo unspecified),19.1 (active)
13,Cc1cc(C)nc(-n2ncc3c2CC(c2ccc(C(C)C)cc2)CC3=O)n1 (stereo unspecified),0.8 (inactive)
14,Cc1ccc(NC(=O)NC2CCCCC2)cc1S(=O)(=O)N1CCOCC1,1.2 (inactive)
15,CCOC(=O)N1CCN(C(c2cccnc2)c2ccc3cccnc3c2O)CC1 (stereo unspecified),1.3 (inactive)
16,CC(Sc1nc(-c2ccccc2)cc(C(F)(F)F)n1)C(=O)Nc1ccc2c(c1)OCO2 (stereo unspecified),0.9 (inactive)
17,CCOC(=O)NN1C(=O)c2ccccc2NC1c1ccccc1O (stereo unspecified),1 (inactive)
18,O=C(NCc1ccccc1Cl)C1CCN(S(=O)(=O)N2CCOCC2)CC1,1 (inactive)
19,COc1cccc(NC(=S)C(C#N)=C2N(C)c3ccccc3N2C)c1,1.1 (inactive)
20,COc1ccc(/C=N/n2c(C)cc(C)cc2=O)cc1,1.2 (inactive)
21,Cc1cccc(CC(=O)N2CCN=C2SCc2ccc([N+](=O)[O-])cc2)c1,0.8 (inactive)
22,CCOC(=O)C1(Cc2cccc(OC)c2)CCN(C(C)COC)CC1 (stereo unspecified),1 (inactive)

row,SMILES,activation factor
1,NNC(=O)C1CC(O)CN1S(=O)(=O)c1ccc(Cl)cc1 (stereo unspecified),1.1 (inactive)
2,CCOC(=O)Cn1c2c(c(-c3ccccc3OC)cc1=O)CCCC2,2.1 (active)
3,CN(C)S(=O)(=O)c1cc(NC(=O)CN2C(=O)NC3(CCCc4ccccc43)C2=O)ccc1Cl (stereo unspecified),1 (inactive)
4,CCOc1cc(N2CCOCC2)c(OCC)cc1NC(=O)C1=NN(c2cccc(C)c2)C(=O)CC1,0.9 (inactive)
5,Fc1ccc(CNCc2ccc(Br)cc2)cc1,0.9 (inactive)
6,CC(=O)NCCC(=O)Nc1cc(S(=O)(=O)N2CCOCC2)ccc1N1CCOCC1,1 (inactive)
7,Cc1ccc(Oc2cc(NC(=O)CCCn3nc(C)c([N+](=O)[O-])c3C)cc([N+](=O)[O-])c2)cc1,0.9 (inactive)
8,Cc1cccc(C)c1NC(=O)C1CCCN1C(=O)OC(C)(C)C (stereo unspecified),0.8 (inactive)
9,CC(=O)NC1=NN(C(C)=O)C(C)(c2ccc(C)cc2)S1 (stereo unspecified),0.9 (inactive)
10,O=C(COc1ccc(-c2ccccc2)cc1)NN=C1CCCC1,1 (inactive)
11,O=[N+]([O-])c1cc(S(=O)(=O)N2CCCC2)ccc1NN=C1CCCC1,0.9 (inactive)
12,COc1ccccc1NC1=NC2(CCCC2)N=C(N)N1,0.9 (inactive)
13,COc1ccc(/C=C/C(=O)NC(=S)NN2CCCCC2c2cccnc2)cc1 (stereo unspecified),0.7 (inactive)
14,O=C(NCCC1=CCCCC1)C1CCN(Cc2cnn(-c3ccccc3)c2-n2cccc2)CC1,2.5 (active)
15,CCS(=O)(=O)c1ccc(O)c(NC(=O)COc2ccc(Cl)cc2)c1,1 (inactive)
16,COc1ccc(C(CC(=O)c2ccccc2)S(=O)(=O)c2ccccc2)cc1 (stereo unspecified),1 (inactive)
17,CCN(CC(=O)NC(=O)NCc1ccccc1)Cc1nc2ccccc2c(=O)[nH]1,1.5 (inactive)
18,CCOC(=O)Cn1c(-c2cccnc2Cl)nc2ccccc21,1 (inactive)
19,Cc1c(Br)ccc(NC(=O)COc2ccccc2C(N)=O)c1C,0.9 (inactive)
20,Cc1ccsc1/C=N/n1c(=S)[nH]nc(C)c1=O,0.9 (inactive)
21,COc1ccc(N2CCN(C(=O)COc3ccc4c(C)cc(=O)oc4c3)CC2)cc1,1.1 (inactive)
22,O=C(Nc1ccc2c(c1)C(=O)OC2)Nc1cccc2ccccc12,1.1 (inactive)

row,SMILES,activation factor
1,CC(=O)Cn1ncc(N2CCOCC2)c(Br)c1=O,1.1 (inactive)
2,C/C(CC(=O)Nc1cccc(C(F)(F)F)c1)=N\NC(=O)C(=O)NCC(C)C,1.3 (inactive)
3,Cc1cccc(-n2cnc(C(=O)NNC(=S)Nc3ccccc3)c2)n1,1.6 (inactive)
4,Clc1cccc(CN2COc3c(cc(Cl)c4cccnc34)C2)c1,0.8 (inactive)
5,CCCC1OC23CCCCC2C(C#N)(C#N)C1(C#N)C(=N)O3 (stereo unspecified),1.1 (inactive)
6,COCCNC(=O)/C(C#N)=C/c1nc(N(C)C)n(-c2ccc(F)cc2)c1Cl,1 (inactive)
7,CC(C)C1Nc2c(C(=O)O)cccc2C(Nc2ccccc2C(=O)O)C1(C)C (stereo unspecified),1.1 (inactive)
8,Cc1nc2sc(C(c3ccco3)N3CCOCC3)c(O)n2n1 (stereo unspecified),0.9 (inactive)
9,CC(C)C(C)(C#N)NC(=O)CSc1nncn1-c1ccccc1 (stereo unspecified),1 (inactive)
10,O=C(O)c1ccc2c3c(cccc13)C(=O)N(OS(=O)(=O)c1ccccc1)C2=O,1.3 (inactive)
11,CC(C)NC(=S)N1CCN(C(c2ccccc2)c2ccccc2)CC1,0.9 (inactive)
12,Cc1ccccc1NC(=O)c1ccc(COc2ccc3c(C)cc(=O)oc3c2)cc1,1 (inactive)
13,Cc1[nH]nc(SCC(=O)NCC(C)C)c1[N+](=O)[O-],1.2 (inactive)
14,Cc1ccccc1C(OCCN(C)C)C1CCCCC1 (stereo unspecified),1.1 (inactive)
15,CCCNC(=S)N1CCCC(c2nc3ccccc3[nH]2)C1 (stereo unspecified),1.1 (inactive)
16,CCN(CC(=O)Nc1ccc(Cl)c(S(=O)(=O)N(C)C)c1)Cc1nc2ccccc2c(=O)[nH]1,2.1 (active)
17,Cc1ccc([N+](=O)[O-])c(OCCCNCC(C)O)c1 (stereo unspecified),1 (inactive)
18,Cc1ccc2[nH]c(=O)c(CN3CCCCC3)c(-c3ccccc3)c2c1,1.1 (inactive)
19,CCCn1c(C(Cc2ccccc2)NC(=O)COC)nc2ccccc21 (stereo unspecified),0.9 (inactive)
20,CC(C)C[C@H](NC(=O)Nc1cccc(C(F)(F)F)c1)C(=O)O,4.4 (active)
21,CCn1c(SCC(=O)Nc2ccc3c(c2)OCCO3)nc2c(c1=O)SC(C)C2 (stereo unspecified),1 (inactive)
22,O=C(C(=O)N1CCc2ccccc2C1)c1c[nH]c2ccccc12,0.9 (inactive)
